The source made the active and inactive calls. Where a call stands in place of a potency, no number is given. Calls follow the shape of the dose curve; as a rule, active = well fitted cell-killing curve with a large enough effect; inconclusive = small, poorly fitted or top-dose-only effect; inactive = flat fitted curve, though single readings scatter.
Experiment: Cell Viability - LYMP1-002 - Assay at 24 hr (AID 993)
Details: LYMP1-002 lymphoblastoid cells viability; series mostly up to 92.2 µM
Source text: NIH Chemical Genomics Center [NCGC]
NIH Molecular Libraries Screening Centers Network [MLSCN]
National Institutes of Environmental Health Sciences [NIEHS]
National Toxicology Program [NTP]
We have developed a 1536-well cell-based assay for quantitative high throughput screening (qHTS) against a number of cell lines to determine in vitro cytotoxicity of small molecules. This particular assay uses a human lymphoblastoid cell line (LYMP1-002) purchased from Coriell Institute for Medical Research.
NCGC Assay Protocol Summary:
The CellTiter-Glo luminescent cell viability assay (Promega) is a homogeneous method to measure the number of viable cells in culture. The end point readout of this assay is based on quantitation of intracellular ATP, an indicator of metabolic activity, using the luciferase reaction. Luciferase catalyzes the oxidation of beetle Luciferin to oxyluciferin and light in the presence of ATP. The luminescent signal is proportional to amount of ATP present.
Using the CellTiter-Glo luminescent cell viability assay, the amount of cellular ATP was measured in the lymphoblastoid cell line with complete culture medium following compound treatment for 24 hours. The assay was performed in opaque white Kalypsys 1536-well plates. In the screen, tetraoctylammonium bromide was used as positive control. Library compounds were measured for their ability to cause acute toxicity in the cell line, as reflected by a decrease in intracellular ATP levels, in a concentration-dependent manner. […] AC50 values were determined from concentration-response data modeled with the standard Hill equation.
qHTS protocol for CellTiter Glo lymphoblastoid cellular assay
[Step] [Parameter] [Value] [Description]
1. Reagent; 5 uL; 2500 lymphoblastoid cells/well
2. Time; 5 hr; 37 C incubation
4. Controls; 23 nL; Tetraoctylammonium bromide 6.4pM to 92 uM
5. Time; 24 hr; 37 C incubation
6. Reagent; 5 uL; CellTiter Glo reagent
7. Time; 30 min; Room Temperature
8. Detection; Luminescence; Viewlux plate reader
Keywords: cell viability, cytotoxicity, lymphoblastoid cell line, luminescence, NTPHTS, NTPHTS_NCGC, NIEHS, DSSTox, MLSMR, MLSCN, NIH Roadmap, qHTS, NCGC
Potency is read from the fitted curve at half-maximal effect.

**Q.** Which Potency does the source give for `Oc1ccccc1` here?
**A.** inactive

**Q.** Which Potency does the source give for `COc1cc(C=O)ccc1O` here?
**A.** inactive

**Q.** Which Potency does the source give for `Nc1ccc(O)cc1` here?
**A.** 39.8 µM (active)

**Q.** Which Potency does the source give for `CC(C)C(C)(C)C(C)(C)C(C)(C)S` here?
**A.** inactive

**Q.** With `C1=CC2C3C=CC(C3)C2C1` (stereo not given) as the molecule, how does the Potency read?
**A.** inactive

**Q.** Which Potency does the source give for `OCc1c[nH]c2ccccc12` here?
**A.** inactive

**Q.** With `O=C(NO)c1ccccc1` as the molecule, how does the Potency read?
**A.** inactive

**Q.** Which Potency does the source give for `CC(C)(c1ccc(O)cc1)c1ccc(O)cc1` here?
**A.** inactive

**Q.** For `Cc1cc(C(C)(C)C)c(O)c(C(C)(C)C)c1`, which Potency is on record?
**A.** inactive

**Q.** With `CCCCC(CC)COC(=O)c1ccccc1C(=O)O` (stereo not given) as the molecule, how does the Potency read?
**A.** inactive

**Q.** For `Brc1ccccc1-c1ccccc1`, which Potency is on record?
**A.** inactive

**Q.** For `CCCC(=O)c1cc(O)c(O)cc1O`, which Potency is on record?
**A.** inactive

**Q.** For `Nc1cccc2c(N)cccc12`, which Potency is on record?
**A.** inactive

**Q.** For `Nc1c2ccccc2nc2ccccc12`, which Potency is on record?
**A.** 20 µM (active)

**Q.** With `CCCCCCCCCCCCCCCC[n+]1ccccc1` as the molecule, how does the Potency read?
**A.** 15.8 µM (active)

**Q.** With `CC(=O)OC/C=C(C)/C=C/C=C(C)/C=C/C1=C(C)CCCC1(C)C` as the molecule, how does the Potency read?
**A.** inactive

**Q.** Which Potency does the source give for `O=C(c1ccccc1)c1ccccc1` here?
**A.** inactive

**Q.** For `Cc1ccc(O)cc1`, which Potency is on record?
**A.** inactive

**Q.** Which Potency does the source give for `c1ccc2occc2c1` here?
**A.** inactive

**Q.** With `O=C(Oc1ccccc1)c1ccccc1O` as the molecule, how does the Potency read?
**A.** inactive

Source: PubChem BioAssay (NCATS)
